This passage reports growth results from PubChem BioAssay (NCI).

About 83,000 compounds went through this panel and 20% of them were active in at least one assay; those are over-represented in the sample as a whole.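 Percent growth is the endpoint: 0 to 100 indicates growth inhibition (40 means 60% inhibition), 0 means no net growth, and negative values indicate cell death.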 Unmarked numbers belong to inactive results. Active and inactive are the calls of the source. Rule for the calls: active = growth percent below 10; inactive = the rest.

Test systems include RPMI-8226 leukemia; OVCAR-8 ovarian; OVCAR-5 ovarian; OVCAR-4 ovarian; SK-OV-3 ovarian; IGROV1 ovarian; OVCAR-3 ovarian; HS 578T breast; NCI/ADR-RES ovarian; T-47D breast; BT-549 breast; MDA-MB-435 melanoma; SW-620 colon; MCF7 breast; HCT-116 colon; KM12 colon; HCC-2998 colon.
Test in all cases: NCI-60 one-dose screen, 48 h (100 = growth as untreated, 0 = no growth, -100 = all killed)
Conditions in all cases: 10 µM unless noted

For the compound `CCN1C2=C(SC(=S)C1=C1SC(C(=O)OC)=C(C(=O)OC)S1)SC(=Nc1ccc(OC)cc1)C2=O`, the growth with RPMI-8226 leukemia is -13.4% (active); in the assay with OVCAR-8 ovarian, -21.7% (active); in the assay with OVCAR-5 ovarian, -24.6% (active); in the assay with OVCAR-4 ovarian, 5.88% (active); with SK-OV-3 ovarian, 61%; in the assay on IGROV1 ovarian it was -58.3% (active). The growth in the assay with OVCAR-3 ovarian was -61% (active); in the assay with HS 578T breast, 26.2%; in the assay with NCI/ADR-RES ovarian it was -12.2% (active); in the assay with T-47D breast, 12.7%; in the assay on BT-549 breast, -80.5% (active); in the assay on MDA-MB-435 melanoma it was -40.3% (active). The growth was -67.4% (active) with SW-620 colon, 4.13% (active) in the assay on MCF7 breast, -80% (active) in the assay on HCT-116 colon and -89.1% (active) with KM12 colon.
In the case of `O=C(OC[C@H]1O[C@H](OC(=O)c2cc(O)c(O)c(OC(=O)c3cc(O)c(O)c(O)c3)c2)[C@H](OC(=O)c2cc(O)c(O)c(OC(=O)c3cc(O)c(O)c(O)c3)c2)[C@@H](OC(=O)c2cc(O)c(O)c(OC(=O)c3cc(O)c(O)c(O)c3)c2)[C@@H]1OC(=O)c1cc(O)c(O)c(OC(=O)c2cc(O)c(O)c(O)c2)c1)c1cc(O)c(O)c(OC(=O)c2cc(O)c(O)c(O)c2)c1`, the growth with RPMI-8226 leukemia is 34.9%; with OVCAR-8 ovarian, 30.2%; in the assay with OVCAR-5 ovarian, 48.3%; in the assay with OVCAR-4 ovarian, 37.8%; in the assay with SK-OV-3 ovarian it was 49.8%; in the assay on IGROV1 ovarian it was 29.8%. Besides, the growth is 13.8% in the assay with OVCAR-3 ovarian; 66.1% in the assay on HS 578T breast; 9.15% (active) in the assay with NCI/ADR-RES ovarian; 33.2% with T-47D breast; 47.4% in the assay with BT-549 breast; 8.23% (active) in the assay with MDA-MB-435 melanoma. The growth in the assay on SW-620 colon is 47.5%; in the assay with HCT-116 colon it was 11.5%; with HCC-2998 colon, 1.77% (active).
As to `O=C(O)c1ccc(NC(=O)c2cccc(Nc3ccnc(C(F)(F)F)c3)c2)cc1`, the growth in the assay on RPMI-8226 leukemia is 98.3%; in the assay with OVCAR-8 ovarian it was 98.9%; in the assay on OVCAR-5 ovarian it was 103%; in the assay with OVCAR-4 ovarian it was 98.1%; in the assay with SK-OV-3 ovarian, 105%; with IGROV1 ovarian, 106%. Further, the growth with OVCAR-3 ovarian was 104%; in the assay with HS 578T breast, 98.3%; with NCI/ADR-RES ovarian, 107%; in the assay with T-47D breast it was 94.3%; in the assay on BT-549 breast, 95.8%; in the assay with MDA-MB-435 melanoma it was 106%. For the same compound, the growth with SW-620 colon was 103%; with HCT-116 colon it was 95%; in the assay with HCC-2998 colon, 104%; with KM12 colon it was 107%.
With `C[N+]1(CCC[N+]2(C)C[C@@H]3[C@H](C2)[C@@H]2C=C[C@H]3C2)CCOCC1` (stereo not given in full), the growth in the assay with RPMI-8226 leukemia is 106%; in the assay on OVCAR-8 ovarian it was 104%; in the assay on OVCAR-5 ovarian, 88.9%; with OVCAR-4 ovarian it was 112%; in the assay with SK-OV-3 ovarian, 99.3%; with IGROV1 ovarian, 103%. For the same compound, the growth in the assay on OVCAR-3 ovarian is 116%; with HS 578T breast it was 111%; in the assay on NCI/ADR-RES ovarian it was 107%; in the assay with T-47D breast it was 109%; in the assay with BT-549 breast, 103%; in the assay with MDA-MB-435 melanoma it was 113%. Further, the growth in the assay with SW-620 colon is 106%; in the assay with HCT-116 colon, 105%; in the assay with HCC-2998 colon, 112%.
For the compound `CCCc1cc(=O)n2c(C(=O)Nc3ccccc3OC)c(C(=O)Nc3ccc(F)cc3)sc2n1`, the growth in the assay on RPMI-8226 leukemia is 30.5% [30 µM]; in the assay with OVCAR-8 ovarian it was 18.5% [30 µM]; in the assay with OVCAR-5 ovarian it was 57.8% [30 µM]; in the assay with OVCAR-4 ovarian it was 36.2% [30 µM]; with SK-OV-3 ovarian it was 29.9% [30 µM]; in the assay on IGROV1 ovarian, -12.6% [30 µM] (active). Moreover, the growth in the assay with OVCAR-3 ovarian is 51.3% [30 µM]; in the assay with HS 578T breast, 9.91% [30 µM] (active); in the assay on NCI/ADR-RES ovarian, 24.8% [30 µM]; with T-47D breast, 85.4% [30 µM]; with BT-549 breast, -14.2% [30 µM] (active); in the assay with MDA-MB-435 melanoma it was 65.8% [30 µM]. Also, the growth in the assay with SW-620 colon was 64.1% [30 µM]; in the assay with MCF7 breast it was 52.7% [30 µM]; with HCT-116 colon, 27.2% [30 µM]; in the assay with KM12 colon, 76.6% [30 µM].
In the case of `CCCn1cnc2c1c(=O)n(CCCCC(C)=O)c(=O)n2C`, the growth was 101% in the assay with RPMI-8226 leukemia; 98.3% with OVCAR-8 ovarian; 110% in the assay with OVCAR-5 ovarian; 97.1% in the assay with OVCAR-4 ovarian; 95.1% in the assay on SK-OV-3 ovarian; 97.6% with IGROV1 ovarian. Besides, the growth in the assay on OVCAR-3 ovarian was 115%; in the assay on HS 578T breast it was 104%; in the assay with NCI/ADR-RES ovarian, 108%; in the assay with T-47D breast it was 99%; in the assay with BT-549 breast, 103%; in the assay with MDA-MB-435 melanoma it was 117%. The growth was 97.7% in the assay on SW-620 colon, 92.6% in the assay with MCF7 breast, 96.8% with HCT-116 colon and 114% with KM12 colon.
For the compound `Cc1ccsc1/C=C/C1=NCCCN1C`, the growth in the assay with RPMI-8226 leukemia was 100%; in the assay with OVCAR-8 ovarian, 108%; with OVCAR-5 ovarian, 111%; in the assay on OVCAR-4 ovarian, 102%; in the assay with SK-OV-3 ovarian, 103%; in the assay with IGROV1 ovarian, 101%. The growth with OVCAR-3 ovarian is 108%; with HS 578T breast it was 115%; in the assay on NCI/ADR-RES ovarian it was 107%; in the assay with T-47D breast, 93.9%; in the assay with BT-549 breast, 102%; with MDA-MB-435 melanoma, 103%. The figures for the growth in the assay with SW-620 colon, with HCT-116 colon and in the assay with HCC-2998 colon were 105%, 103% and 102%, respectively.
In the case of `CC1(C)OC(=O)C(=Cc2ccccc2Br)C(=O)O1`, the growth in the assay on RPMI-8226 leukemia is 95.5%; in the assay with OVCAR-8 ovarian, 99.4%; in the assay with OVCAR-5 ovarian, 96.6%; in the assay on OVCAR-4 ovarian, 102%; with SK-OV-3 ovarian it was 111%; in the assay on IGROV1 ovarian it was 102%. The growth is 106% in the assay on OVCAR-3 ovarian; 101% with HS 578T breast; 106% in the assay with NCI/ADR-RES ovarian; 102% with T-47D breast; 107% with BT-549 breast; 98% with MDA-MB-435 melanoma. Also, the growth with SW-620 colon was 96.2%; with MCF7 breast, 102%; in the assay with HCT-116 colon, 79.3%; in the assay with KM12 colon it was 108%.
